Source: PubChem (several laboratories)
PLAP act = PLAP enzyme activators, biochemical, luminescence, HTS; purified PLAP enzyme, luminescent substrate read-out; hits give high values; Alkaline phosphatase, placental type (Homo sapiens), P05187; activation fold at 20 µM; hit rate 1.2% among 96,000; AID 696, 2007; in the data active = activation fold above about 2
Her2 expr inh = inhibitors of Her2 protein expression, primary screen, SKBR-3 cells, AlphaScreen, 66K library; Receptor tyrosine-protein kinase erbB-2 (Homo sapiens), P04626; SKBR-3 HER2 protein level, 18-24 h; hits give low values; HER2 level % of control, % at 10 µM; hit rate 0.69% among 65,000; AID 645, 2007;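 active = HER2 level under 5% of the carrier-only control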;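 note: 100% = DMSO carrier and 0% = 500 nM PU-H71 HSP90 inhibitor; lower value means stronger loss of Her2 protein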
M1 ag = M1 muscarinic receptor agonists, primary screen, CHO-M1 cells, Fluo-4 calcium, agonist mode. Muscarinic acetylcholine receptor M1. Fluo-4 calcium fluorescence; hits give high values. B-score at 10 µM. hit rate 3% among 64,000. AID 626, 2007;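 active = fluorescence rise, raw or as B-score row- and column-corrected plate score, outside the 99.7% band of its plate's samples, either direction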
M1 antag = antagonists of rat M1 muscarinic receptor; Muscarinic acetylcholine receptor M1 (Rattus norvegicus), P08482; CHO-M1 cells, Fluo-4 calcium, ACh EC80 antagonist mode; hits give low values; B-score at 10 µM; hit rate 3.4% among 64,000; AID 628, 2007;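 active = calcium fluorescence response, raw or row-and-column corrected B-score, differing from the plate sample mean either way at a set confidence level, mostly lower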
Target sequence (P08482 whole entry, looked up): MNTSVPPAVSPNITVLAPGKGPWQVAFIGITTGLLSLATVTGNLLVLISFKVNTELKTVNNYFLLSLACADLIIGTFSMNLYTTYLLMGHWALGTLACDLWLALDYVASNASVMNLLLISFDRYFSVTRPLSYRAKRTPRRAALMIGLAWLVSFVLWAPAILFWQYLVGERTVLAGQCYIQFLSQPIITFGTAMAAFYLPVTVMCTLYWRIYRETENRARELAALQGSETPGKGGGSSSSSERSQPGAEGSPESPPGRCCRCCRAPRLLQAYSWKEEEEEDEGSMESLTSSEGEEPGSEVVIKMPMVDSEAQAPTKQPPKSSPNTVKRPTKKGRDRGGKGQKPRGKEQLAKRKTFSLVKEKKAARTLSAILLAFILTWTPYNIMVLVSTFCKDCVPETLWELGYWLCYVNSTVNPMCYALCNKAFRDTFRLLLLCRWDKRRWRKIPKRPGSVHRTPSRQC
Cav32 inh = Cav3.2 calcium influx blockers – cell-based, Fluo-4 calcium fluorescence, FDSS, MLSMR library, primary screen. Cav3.2-expressing cells; hits give low values. AID 449739, 2010. hit rate 4% among 100,000. Voltage-dependent T-type calcium channel subunit alpha-1H (Homo sapiens), O95180. B-score at 10 µM;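 active = single-dose well whose peak fluorescence ratio is a statistical outlier from its plate by either plate-standardised score or position-corrected B-score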
* hit, by the source's call; . = not tested or not shown. Only some compounds are listed: those with a hit (about 7.9% of all), similar ones and a draw of the others.

SMILES	PLAP act	Her2 expr inh	M1 ag	M1 antag	Cav32 inh
CCCSc1n[nH]c(NC(C)=O)n1	1	102.3	0.495	-0.0364	-0.423
CCOc1ccccc1NC(=O)CC1Nc2ccccc2NC1=O (stereo not given)	.	83.6	-1.25	-0.371	-0.689
Cc1ccc(-c2cc(NC(=O)CSc3n[nH]c(N)n3)n(-c3ccccc3)n2)cc1	2.3*	.	.	.	1.34
O=C(NC1CCCCC1)N1CCN(c2ccccc2)CC1	.	.	.	.	0.649
CN(C)CCCNc1oc(-c2cccc(Cl)c2)nc1C#N	1.4	83.8	-1.13	-0.185	0.601
O=C(NCc1ccco1)C(Cc1ccccc1)N1C(=O)c2ccccc2C1=O (stereo not given)	1	-20.3*	-0.61	1.52	-1.52
CCCn1c(=O)c(C(=O)Nc2nnc(C)s2)c(O)c2ccccc21	.	106.0	-0.833	-0.522	.
Cc1ccc(S(=O)(=O)C2(C(=O)N3CCN(C4CCCCC4)CC3)CC2)cc1	.	97.2	-0.179	-0.0324	-5.19*
CC(C)C(NC(=O)COc1ccc2ccccc2c1)C(=O)N/N=C/C=C/c1ccccc1 (stereo not given)	1.3	.	.	.	-2.2
O=C(CSc1ccc2nnc(-c3cccnc3)n2n1)N1CCc2ccccc21	1.1	90.5	-2.91*	0.381	.
COC(=O)C1=C(Nc2ccc(C)cc2)C=C(C)C(C(=O)OC)C1c1cccc(OC)c1 (stereo not given)	.	.	.	.	-3.9*
CCCCOc1ccc(-c2nnn(C(C)(C)C(=O)OC)n2)cc1	1.4	97.8	0.297	1.55*	-0.368
Cc1ccccc1C(=O)/C=C1/c2ccccc2CC(C)(C)N1C	1.2	.	.	.	-3.88*
CC(=O)N1CCN(c2nc(-c3ccco3)c3c(c2C#N)CC(C)(C)SC3)CC1	1.1	.	.	.	-0.535
N#Cc1cc2c(nc1SCC1COc3ccccc3O1)CCC2 (stereo not given)	0.9	108.1	-0.118	-0.25	-6.24*
Cc1cc(C)cc(NC(=O)CSc2nc(N)c(NC(=O)c3cccs3)c(=O)[nH]2)c1	.	.	.	.	2.43
Cc1nnc(SCCC(=O)Nc2nc(-c3ccccc3)ns2)s1	0.4	101.4	-0.199	-0.96	-5.02*
CC[C@@H]1[C@H]2CCCC(=O)N3CC[C@@H](C[C@H]1O)[C@@H]23	.	.	.	.	0.152
Cc1[nH]nc2c1C(Cc1ccccc1)C(C#N)=C(N)O2 (stereo not given)	1.8	99.8	-0.729	0.618	0.902
CN(C)CCNC(=O)C(C(=O)c1ccc(F)cc1)n1ccccc1=O (stereo not given)	0.9	102.0	-0.062	0.357	-0.0242
CN(C)CCn1c(NC(=O)c2ccc(Cl)cc2)nc2ccccc21	2.3*	.	.	.	0.659
CC(C)COC(=O)Nc1nnc(SCCOc2ccccc2)s1	1.4	.	.	.	-2.44
N#C/C(C(=O)N1CCOCC1)=C1/SC(Cc2ccccc2)C(=O)N1c1ccccc1 (stereo not given)	1.4	97.0	-0.598	-0.183	-0.453
O=S1(=O)C=C(Sc2nc3ccccc3s2)c2ccccc21	1	-18.5*	-0.739	-0.948	1.69
Cc1cc(C(=O)CSc2nnc(N)s2)c(C)n1CCc1ccc(Cl)cc1	0.8	76.5	0.0311	-0.222	-4.93*
SMILES	PLAP act	Her2 expr inh	M1 ag	M1 antag	Cav32 inh
CC(OC(=O)CN(C)S(=O)(=O)c1ccc(Cl)cc1)C(=O)Nc1cccc(Cl)c1 (stereo not given)	0.9	.	.	.	-6.59*
CC(NC(=O)CN1C(=O)NC(Cc2ccccc2)(Cc2ccccc2)C1=O)C12CC3CC(CC(C3)C1)C2 (stereo not given)	1.9	.	.	.	-5.15*
Cc1ccccc1Cn1nc(C)c(NC(=O)c2sc3ccccc3c2Cl)c1C	0.9	.	.	.	-6.84*
CCCCCn1c(N2CCC(Cc3ccccc3)CC2)nc2c1c(=O)[nH]c(=O)n2C	.	47.0	0.958	-1.08	-4.8*
Cc1ccc(-c2nc(SCC(=O)NCC3CCCO3)c(-c3ccccc3)[nH]2)cc1 (stereo not given)	.	.	.	.	0.515
CN1CCN(c2ccc(Cl)cc2NC(=O)c2ccc(S(=O)(=O)N(C)C)cc2)CC1	1.7	.	.	.	-1.14
